Source: PubChem BioAssay (National Center for Advancing Translational Sciences (NCATS))
This is a sample that favours compounds with a hit; in the whole collection about 15% have one here.
RORgamma inh – blocks mouse ROR gamma transcriptional activity | Potency, µM (series often up to 53.6 µM), inactives show top-dose activity change, negative = inhibition, most hits filed as inhibitors | 310,000 tested, 5.4% active | Drosophila S2 Gal4-RORgamma UAS-luciferase reporter, 20 h | P51450; note: nearly all actives have a fitted effect of over 60% in size
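Compounds are pin-transferred onto Drosophila Schneider cells expressing a copper-inducible Gal4–ROR gamma transactivation domain fusion. After 1 hr, copper sulfate is added to 700 uM final; luciferase is read 20 hr later.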
VP16 counter – inhibits Gal4-VP16 luciferase reporter, ROR gamma counter-screen; Potency, µM (titrated, usually from 53.6 µM), inactives show top-dose activity, negative = inhibition, most hits filed as inhibitors; Drosophila S2 Gal4-VP16 UAS-luciferase, luminescence, 20 h; 310,000 tested, 3.5% active;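 note: Gal4-VP16 expression switched on by copper sulfate through the metallothionein promoter; nearly all actives have a fitted effect of over 50% in size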
TDP1 cell noCPT – qHTS for Inhibitors of human tyrosyl-DNA phosphodiesterase 1 (TDP1): qHTS in cells in absence of CPT | DT40 Tdp1-/- hTDP1 cells, no CPT, ATP luminescence, 48 h | Potency, µM (series often up to 46.2 µM), for inactives: at the highest dose activity change, negative = growth inhibition, most hits filed as inhibitors | 420,000 tested, 15% active | AID 686978, 2013; note: nearly all actives have a fitted effect of over 55% in size
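Growth kinetics read by CellTiter-Glo luminescence after ≥48 hr at 37 °C. Cells: DT40 Tdp1-/- stably carrying human TDP1, 400 per well, compound exposure in the absence of CPT (DMSO vehicle).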
TDP1 cell CPT – DT40-hTDP1 cell growth loss with CPT; chicken DT40 Tdp1-/-;hTDP1 cells + 20 nM CPT, ATP luminescence, 48 h; Potency, µM (highest dose often 46.2 µM), inactives show at the top dose activity change, negative = growth inhibition, usual class: inhibitors; 420,000 tested, 12% active; AID 686979; note: nearly all actives have a fitted effect of over 55% in size
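Chicken DT40 Tdp1-/- cells complemented with human TDP1, 400 cells/well, exposed to compounds plus 20 nM camptothecin for at least 48 h at 37 C; viability read as ATP content by CellTiter-Glo luminescence.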
ALOX12 inh – inhibitors of human 12S-lipoxygenase ALOX12 | 580,000 tested, 1.1% active | purified 12hLO, xylenol orange hydroperoxide absorbance | AID 1671190 | Potency, µM (highest dose often 108 µM), inactives show at the top dose activity change, negative = inhibition, usual class: inhibitors
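Purified human 12hLO at 150 nM in 25 mM Hepes, 0.01% Triton X-100, pH 7.0, preincubated 15 min at room temperature with compound. Reaction started with 40 uM arachidonic acid, 30 min at room temperature. Hydroperoxide measured by Fe-xylenol orange, 573/405 nm absorbance ratio.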
ELG1 DNA repair – ELG1-dependent DNA repair inhibition. HEK293T ELG1-luciferase reporter, luminescence, 16 h; DNA damage induced by 5-fluorouridine. Potency, µM (series often up to 46.1 µM), for the others: at the highest dose activity change, negative = inhibition, most hits filed as inhibitors. 330,000 tested, 2.3% active. AID 504467; note: nearly all actives have a fitted effect of over 55% in size
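Luminescence from the luciferase reporter, measured 30 min after ONE-Glo reagent at room temperature, was the read-out. Beforehand, 2,000 cells per well were exposed for 16 hr at 37 °C to 5-fluorouridine together with compound or vehicle.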
Active calls of the source: *; i = inactive; u = inconclusive; x = no result shown; ! = repeats disagree; [ ] = remark or other dose. Calls come from the whole dose curve; as a rule, active = well fitted curve in the direction sought with a large enough effect; inconclusive = small, poorly fitted or top-dose-only effect, or another doubt; inactive = no such curve, though single readings can be large; an effect the other way counts as inactive or inconclusive. % is set by controls: 0 for no effect and ±100 for the full control effect; potency is the fitted concentration of half-maximal effect.

SMILES	RORgamma inh	VP16 counter	TDP1 cell noCPT	TDP1 cell CPT	ALOX12 inh	ELG1 DNA repair
Nc1c(-c2cccc(Cl)c2)cnn1-c1cccc(C(F)(F)F)c1	u	u	16µM*	u	u	0%
Cn1c(=O)c2c(nc(N3CCCCC3)n2CC(O)COc2ccccc2)n(C)c1=O (stereo not drawn)	35%	-8%	16µM*	u	0%	-2%
COc1ccc(CNC(=O)CCCn2c(SCC#N)nc3cc4c(cc3c2=O)OCO4)cc1	3%	-13%	-16%	-12%	5%	23µM*
COc1ccc(CNC(=O)N2CCC(c3noc(-c4cnccn4)n3)C2)cc1 (stereo not drawn)	x	x	x	x	12%	x
O=C(c1cc(=O)c2ccccc2o1)N1CCCC1Cc1ccccc1 (stereo not drawn)	x	x	x	x	8%	x
COc1ccc(C2Cn3nnc(C(=O)N4CCN(C(=O)c5ccc(F)cc5Cl)CC4)c3CO2)cc1 (stereo not drawn)	x	x	x	x	23%	x
CCOc1ccc(NC(=O)c2cc(SC)ccc2Cl)cc1	u	26%	16µM*	18µM*	-2%	-24%
CC(C)c1noc(-c2cn(C3CCN(C(=O)c4ccc(C#N)cc4)C3)nn2)n1 (stereo not drawn)	x	x	x	x	11%	x
CCOc1ccc(Oc2ccccc2NC(=O)CCc2nc3ccccc3c(=O)[nH]2)cc1	x	x	21µM*	23µM*	-4%	x
O=C1CCN(S(=O)(=O)c2ccccc2)CCCN(Cc2cn[nH]c2-c2cccs2)CCN1	x	x	x	x	-3%	x
Cc1cnc(C(=O)N2CCCC(N3CCN(c4cccc(C(F)(F)F)c4)CC3)C2)cn1 (stereo not drawn)	43%	-2%	u	23µM*	i	-8%
CC(C)Cc1ccc(C(C)/C=C2/CCC(CN3CCCCC3)C2=O)cc1 (stereo not drawn)	x	x	2.9µM*	2.9µM*	u	x
CC(C)(C)c1ccc(S(=O)(=O)Nc2ccc(Cc3ccncc3)cc2)cc1	u	u	16µM*	u	-4%	6%
CCC(=O)Nc1cnc(NC(=O)c2cccc(F)c2)cc1C	u	u	-20%	0%	-21%	u
Fc1cccc(Nc2nc(N3CCOCC3)nc(N3CCOCC3)n2)c1	30%[1.91 µM]	-10%	-26%	18µM*	1%	u
COc1ccccc1NNC(=O)c1cc(C(C)(C)C)nn1Cc1ccccc1	u	-5%	23µM*	1%	3%	-2%
Cc1nc(NCCc2nccc(-c3ccccc3)n2)cc(C2CC(O)C2)n1 (stereo not drawn)	x	x	x	x	61%	x
CCc1cc(C(=O)NCC(c2cccs2)N2CCOCC2)sc1C (stereo not drawn)	x	x	23µM*	u	-2%	7%
